Measurements as given in PubChem BioAssay AID602340 (Broad Institute, 2012).
About 2,600 (0.79%) of roughly 330,000 compounds were called active. Shown is part of a subset that was picked to be rich in actives. A number with no mark means an inactive call.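 How the source made its calls: active means mean ATP rescue above about 67%, or every replicate alone reaching that limit (limit read from the data, passing the limit was not always enough); inconclusive means no clear call, values can overlap the other calls; inactive means mean under the limit and some replicate under it.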

Experiment: protection of differentiated C2C12 cells from simvastatin – single point, plate reader, primary screen (AID 602340);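 further: myotubes were challenged with 10 µM simvastatin during compound exposure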
Details: C2C12 myotubes + simvastatin, ATP luminescence, 48 h; at 7.49 µM; active compounds read high; scaled: DMSO 0, geranylgeraniol control 100

SMILES | rescue of ATP level
O=C(C[C@@H]1C[C@H]2c3cc(NC(=O)Nc4ccccc4)ccc3O[C@H]2[C@@H](CO)O1)NC1CCCCC1 | 4.79%
CCOC(=O)C1CCN(C(=O)CSc2cc(=O)n(C)c3ccccc23)CC1 | 4.85%
COc1ccc(OC)c(CNC(=O)C2CCCN(c3nc4ccccc4o3)C2)c1 (centres undefined) | 102% (active)
O=C(Nc1ccccc1-c1ccccc1)c1ccccc1[N+](=O)[O-] | 9.09%
OCCNc1nc(Nc2ccc(Cl)c(Cl)c2)nc2ccccc12 | -27.5%
C/C(=N/NC(=O)c1cc(Cl)ccc1O)C12CC3CC(CC(C3)C1)C2 | 173% (active)
O=C(NCc1ccco1)c1cc2sccc2n1Cc1ccc(F)cc1 | 160% (active)
CCC1(CC)NC(=O)N(CC(=O)OCC(=O)c2cc(C)c(C)cc2C)C1=O | 8.64%
C[C@@H]1CN([C@@H](C)CO)C(=O)Cc2cc(NS(=O)(=O)c3cccs3)ccc2O[C@@H]1CN(C)S(=O)(=O)c1ccc(F)cc1 | -10.2%
CCCC#Cc1cnc2c(c1)C(=O)N([C@H](C)CO)C[C@@H](C)[C@@H](CN(C)C(=O)Nc1ccccc1OC)O2 | 11.6%
CO[C@H]1CN(C)C(=O)c2ccc(NC(=O)c3ccccc3F)cc2OC[C@H](C)N(C(=O)c2ccccc2F)C[C@H]1C | -0.874%
CC1(C)Cc2cccc(OCC(=O)NCc3ccccc3)c2O1 | 1.33%
CCOC(=O)c1c(NC(=O)CSc2nnc(CN3CCOCC3)n2C)sc2c1CCCC2 | -1.41%
CC(C)Cn1c(SCC(=O)Nc2ccc(Cl)cc2F)nc(O)cc1=O | 95.3% (active)
C[C@@H]1CN([C@H](C)CO)S(=O)(=O)c2ccc(C#CCC3CCCC3)cc2O[C@H]1CN(C)Cc1ccc(C(=O)O)cc1 | 3.68%
CCOC(=O)c1cc2sccc2n1Cc1ccc(C#N)cc1 | 29.8%
O=C(O)C1CC=CCC1C(=O)NCCc1ccccc1 (centres undefined) | 104% (active)
Cc1ccc(S(=O)(=O)NCC(=O)N(CC(=O)NC2CCCCC2)Cc2ccco2)cc1 | 13.6%
CCOC(=O)CN1CC23C=CC(O2)C(C(=O)Nc2ccc(F)cc2)C3C1=O (centres undefined) | 97% (active)
COc1ccc(NC(=O)Nc2ccc3c(c2)C(=O)N([C@@H](C)CO)C[C@H](C)[C@H](CN(C)C(=O)Nc2ccccc2)OCCCC[C@@H](C)O3)cc1 | 0.523%
C[C@@H]1CN([C@H](C)CO)C(=O)c2ccccc2-c2ccccc2CO[C@@H]1CN(C)S(=O)(=O)CC(F)(F)F | -2.03%
CC1(C)Cc2cccc(OCC(=O)Nc3nccs3)c2O1 | 0.639%
COc1ccccc1-c1ccc2c(c1)O[C@@H](CN(C)CC1CCOCC1)[C@H](C)CN([C@@H](C)CO)S2(=O)=O | -91.2%
C[C@@H]1CN([C@@H](C)CO)C(=O)c2cccc(NS(=O)(=O)c3cn(C)cn3)c2O[C@@H]1CN(C)Cc1ccc(Cl)c(Cl)c1 | -13.1%
COc1ccc(S(=O)(=O)Nc2ccc3c(c2)CC(=O)N([C@H](C)CO)C[C@H](C)[C@H](CN(C)Cc2ccc(C(F)(F)F)cc2)O3)cc1 | 12%
O=C(N[C@H]1CC[C@@H](CCn2cc(Cc3ccccc3)nn2)O[C@H]1CO)c1cnccn1 | -1.98%
C[C@@H](NC(=O)[C@H]1[C@H](CO)[C@H]2Cn3c(cccc3=O)[C@@H]1N2Cc1cccnc1)c1ccccc1 | -8.14%

SMILES | rescue of ATP level
O=C(NCc1nnnn1-c1ccc(Cl)cc1)c1ccc2c(c1)OCO2 | -0.994%
CNC[C@H]1Oc2ncc(C#Cc3ccccc3F)cc2C(=O)N([C@H](C)CO)C[C@H]1C | -12.3%
C[C@@H]1CN([C@@H](C)CO)C(=O)c2cc(C#CCN(C)C)cnc2O[C@H]1CN(C)S(=O)(=O)c1cn(C)cn1 | -11.7%
CC(=O)N(C)C[C@H]1Oc2cc(C#CC3CC3)ccc2S(=O)(=O)N([C@H](C)CO)C[C@@H]1C | 9.57%
COc1cc(NC(=O)COC(=O)c2cc(S(=O)(=O)N3CCOCC3)ccc2F)cc(OC)c1 | 117% (active)
COc1ccc(C2=NN(C(=O)CSc3nnnn3C)C(c3ccco3)C2)cc1 (centres undefined) | -6.88%
CCCNC(=O)C[C@H]1CC[C@@H]2[C@H](COC[C@H](O)CN2CC2CCCCC2)O1 | -0.493%
CC(C)(C)OC(=O)N[C@H](C(=O)OC(C)(C)C)c1ccc(Br)cc1 | -4.69%
COc1ccc(C2(c3ccc(OC)cc3)NC(=O)N(CC(=O)Nc3cc(C)on3)C2=O)cc1 | -1.37%
CCNC(=O)C[C@@H]1C=C[C@@H](NC(=O)C2CCOCC2)[C@@H](CO)O1 | -1.82%
CO[C@H]1CN(C)C(=O)c2ccc(NC(C)=O)cc2OC[C@H](C)N(C(=O)c2ccccc2)C[C@H]1C | 3.84%
CCC(=O)Nc1ccc2c(c1)OC[C@H](C)N(CC1CCCCC1)C[C@@H](C)[C@H](OC)CN(C)C2=O | 13.2%
C[C@H]1CN([C@@H](C)CO)C(=O)c2cccc(NC(=O)Nc3ccc(C(F)(F)F)cc3)c2O[C@H]1CN(C)CC1CCCCC1 | 88.7% (active)
C[C@@H]1CCCCO[C@@H](CN(C)S(C)(=O)=O)[C@@H](C)CN([C@@H](C)CO)C(=O)c2cc(NS(=O)(=O)c3ccc(Cl)cc3)ccc2O1 | 7.9%
CCCN(C)C[C@@H]1Oc2ncc(C#CC3CC3)cc2C(=O)N([C@H](C)CO)C[C@H]1C | 8.64%
COC(=O)C[C@H]1CC[C@H](NC(=O)Nc2ccc(C(F)(F)F)cc2)[C@H](CO)O1 | -6.07%
CC(=O)Nc1ccc(C(=O)CSc2nnc(Cc3ccccc3)o2)cc1 | 1.31%
CO[C@@H]1CN(C)C(=O)c2cc(NC(=O)Nc3cc(F)ccc3F)ccc2OC[C@@H](C)N(C)C[C@H]1C | -33.7%
C[C@@H]1CN([C@H](C)CO)C(=O)Cc2cc(NC(=O)Cn3cnnn3)ccc2O[C@H]1CN(C)CC1CCCCC1 | 19.6%
O=C(NCc1ccco1)C1CCCN(S(=O)(=O)c2ccccc2)C1 (centres undefined) | 133% (active)
Cc1ccnc(NC(=O)CCNS(=O)(=O)c2ccc(C)c(C)c2)c1 | 0.26%
C/C=C/c1ccc2c(c1)O[C@@H](CN(C)C(=O)c1ccncc1)[C@@H](C)CN([C@H](C)CO)S2(=O)=O | -3.45%
CCOc1ccc(C(=O)Nc2ccc(S(=O)(=O)Nc3cc(C)on3)cc2)cc1 | 10.8%
O=C(Nc1cccc(Cl)c1)N[C@H]1CC[C@H](CCNC(=O)C2CCOCC2)O[C@H]1CO | -25.3%
C[C@@H]1CN([C@H](C)CO)C(=O)c2cccc(NC(=O)Nc3cccc4ccccc34)c2O[C@@H]1CN(C)C(=O)Nc1ccc(F)cc1 | 98.6% (active)
O=C(c1cc2cc(F)ccc2[nH]1)N1CCN(c2ccc(F)cc2)CC1 | 0.946%
COC(=O)C1=C(C)N(C)C(C)=C(C(=O)OC)C1c1cccc(Br)c1 | 89.2% (active)
